{"source": "PubChem BioAssay"}
{"assay": "reversal of MRP1-mediated doxorubicin resistance, pilot screen, H69AR cells, doxorubicin co-treatment (AID 601)", "details": "H69AR cells, CellTiter-Glo, 72 h; compound alone cytotoxicity; at 10 µM", "units": {"viability": "%"}}
{"smiles": "Cc1cccc2c(=O)oc(-c3ccc4c(c3)C(=O)N(CC3CCCO3)C4=O)nc12", "note": "(configuration not stated)", "viability": 98.7}
{"smiles": "CC(=O)NC(C)C(=O)OCc1ccc(Cl)cc1Cl", "note": "(configuration not stated)", "viability": 103}
{"smiles": "CC1CCCC(C)N1C(=O)CSc1nnc(-c2cccs2)o1", "note": "(configuration not stated)", "viability": 95.1}
{"smiles": "CC(C)N(C(=O)N1CCC(c2nc(-c3ccncc3)no2)CC1)C(C)C", "viability": 102}
{"smiles": "COc1ccccc1NC(=O)N(Cc1ccco1)Cc1cc2cccc(C)c2[nH]c1=O", "viability": 75.8}
{"smiles": "NC(CO)C(=O)NNCc1ccc(O)c(O)c1O", "note": "(configuration not stated)", "viability": 98.7}
{"smiles": "Cc1csc(NC(=O)Nc2cccc(Cl)c2)n1", "viability": 98.6}
{"smiles": "CCCCOc1ccccc1C1C(C(N)=O)=C(C)Nc2nnnn21", "note": "(configuration not stated)", "viability": 93.3}
{"smiles": "CC(C)Oc1cc2oc(=O)c3c(c2cc1Cl)CCC3", "viability": 98.2}
{"smiles": "Cc1cccc(C)c1OCC(=O)Nc1cccc(NC(=O)c2ccco2)c1", "viability": 84.6}
{"smiles": "CCOC(=O)c1cnc2c(OC)cccc2c1N1CCN(c2ccc(OC)cc2)CC1", "viability": 79.6}
{"smiles": "CC(C)CCNC(=O)C(C)N(Cc1ccc(F)cc1)C(=O)c1ccc(CN2CCCCC2)o1", "note": "(configuration not stated)", "viability": 95.4}
{"smiles": "CCn1nc(C(=O)O)c(=O)c2cc3c(cc21)OCO3", "viability": 106}
{"smiles": "CC(=O)O[C@H]1C[C@@H]2CC[C@@H]3[C@H](CC[C@@]4(C)[C@H]3C[C@H]([N+]3(C)CCCCC3)[C@@H]4OC(C)=O)[C@@]2(C)C[C@@H]1[N+]1(C)CCCCC1", "viability": 94.5}
{"smiles": "COc1ccc(S(=O)(=O)Nc2cccc(C)n2)c2ccccc12", "viability": 100}
{"smiles": "COC(=O)[C@H](C)NC(=O)Nc1cccc(C(F)(F)F)c1", "viability": 89.9}
{"smiles": "Cc1cc2c(c(=O)n1C)C(Cc1ccccc1)C(C#N)=C(N)O2", "note": "(configuration not stated)", "viability": 95.1}
